Hits are enriched below; roughly 10% of the tested compounds scored in any of these assays.
G9a inh – blocks human histone lysine methyltransferase G9a; AID 504332; G9a H3K9 monomethylation, AlphaScreen, 2 h; Q96KQ7; 350,000 tested, 8.8% active; Potency, µM (doses to about 102 µM), hits mostly inhibitors; further: nearly all actives have a fitted effect of over 75% in size
Target sequence (Q96KQ7 913-1193 limits assumed): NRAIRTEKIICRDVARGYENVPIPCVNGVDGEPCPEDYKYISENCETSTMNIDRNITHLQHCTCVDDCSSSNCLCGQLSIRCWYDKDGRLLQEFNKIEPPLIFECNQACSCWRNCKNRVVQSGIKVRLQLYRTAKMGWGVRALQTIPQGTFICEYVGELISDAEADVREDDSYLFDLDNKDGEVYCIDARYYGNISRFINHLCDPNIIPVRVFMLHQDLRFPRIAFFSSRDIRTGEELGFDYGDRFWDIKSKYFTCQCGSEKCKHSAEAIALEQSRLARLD
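Methyltransferase reactions run at room temperature for 2 h (20 nM enzyme, 500 nM biotin-H3K9 peptide, 20 uM SAM) after a 15 min compound preincubation; product detected by AlphaScreen beads and anti-H3K9me1 antibody.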
BAZ2B inh – BAZ2B (human) inhibition; AlphaScreen BAZ2B-H3K14Ac peptide displacement; Potency, µM (highest dose often 114 µM), most hits filed as inhibitors; 360,000 tested, 4.4% active; AID 504333; further: nearly all actives have a fitted effect of over 60% in size
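AlphaScreen luminescence quantifies BAZ2B engagement of H3K14Ac peptide; the protein and biotinylated peptide are both at 50 nM final, buffer PBS pH 7.4 with 0.01% Tween-20, all steps at room temperature.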
GLS inh – inhibitors of human glutaminase (GLS). AID 624170. O94925. GLS enzymatic activity, qHTS titration. Potency, µM (doses to about 45.5 µM), actives largely listed as inhibitors. 410,000 tested, 0.21% active
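Read-out is an Amplex red fluorescence increase coupled through glutamate oxidase and HRP, measured before and after 30 min room-temperature incubation. hKGA is in 45 mM KH2PO4 (pH 8.2) with 0.02% Tween-20; glutamine added as 1mM solution.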
HP1b binding inh – HP1-beta chromodomain-methylated histone interaction inhibition. P83916. AlphaScreen HP1-beta / biotin-H3K9me3 peptide binding. Potency, µM (series often up to 114 µM), actives largely listed as inhibitors. 390,000 tested, 0.56% active. AID 540317; further: nearly all actives have a fitted effect of over 70% in size
Target sequence (P83916 whole entry, looked up): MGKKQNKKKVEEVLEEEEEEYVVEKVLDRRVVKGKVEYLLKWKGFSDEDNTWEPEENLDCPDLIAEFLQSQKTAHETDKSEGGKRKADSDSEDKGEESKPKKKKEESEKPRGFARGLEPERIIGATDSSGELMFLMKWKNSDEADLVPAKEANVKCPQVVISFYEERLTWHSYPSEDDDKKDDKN
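Compound inhibition of the preformed complex between 50 nM HP1-beta and 50 nM biotinylated H3K9me3 peptide was read by AlphaScreen. Buffer was PBS pH 7.4 with 0.01% Tween-20. Incubations ran 30 min at room temperature, with 10 ug/mL donor/acceptor beads.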
JMJD2A Tudor inh – inhibitors of human JMJD2A Tudor domain; 390,000 tested, 4.4% active; O75164; Potency, µM (titrated, usually from 114 µM), most hits filed as inhibitors; AlphaScreen JMJD2A-Tudor / H3K4me3 peptide binding; further: nearly all actives have a fitted effect of over 50% in size
Large screens that a line does not name were inactive. The call rests on the fitted dose curve; in most records, active means well fitted curve in the direction sought with a large enough effect; inconclusive means small, poorly fitted or top-dose-only effect, or another doubt; inactive means no such curve, though single readings can be large; an effect the other way counts as inactive or inconclusive.

NCc1c(O)ccc2ccccc12	G9a inh 7.9µM (no result: GLS inh, HP1b binding inh, JMJD2A Tudor inh)
O=C(c1ccc(-n2cncn2)c([N+](=O)[O-])c1)N1CCN(S(=O)(=O)c2cccc(F)c2)CC1	none
O=C(CSc1ncn[nH]1)Nc1ccccc1C(=O)O	none
O=S(=O)(c1cc(-c2nnc(-c3ccc(Br)cc3)o2)ccc1Br)N1CCCCCC1	none
CCOc1cc(CN2CCN(C(=O)c3ccco3)CC2)ccc1OC	BAZ2B inh 50.1µM, HP1b binding inh inconclusive, JMJD2A Tudor inh 5.62µM
COc1ccccc1C1CCN(Cc2ccc3ccccc3c2)CC1	JMJD2A Tudor inh inconclusive
Cc1ccc(CN2CCN(Cc3ccc4cc(F)ccc4n3)CC2CCO)o1 (stereo not given)	G9a inh 56µM
CCC(=O)Nc1ccc(C(=O)CSc2nc3ccc(C)cc3[nH]2)cc1	G9a inh 28µM
O=[N+]([O-])c1ccc(C2Oc3ccccc3C3CC(c4ccccc4)=NN32)s1 (stereo not given)	G9a inh 10µM, BAZ2B inh inconclusive (no result: GLS inh, HP1b binding inh, JMJD2A Tudor inh)
Cc1ccc(OCCC(=O)Nc2ccc(S(=O)(=O)Nc3cc(C)nc(C)n3)cc2)cc1	none
CC(C)Oc1cccc(C(=O)O)c1	none
O=C(N=C1SC2CS(=O)(=O)CC2N1c1ccc(Cl)cc1Cl)C1CCCO1 (stereo not given)	none
COc1ccc(N2CCN(C(=O)Cc3ccc(Cl)cc3)CC2)cc1	G9a inh 50.1µM, BAZ2B inh inconclusive
Cc1ccc(S(=O)(=O)Nc2ccc(S(=O)(=O)Nc3cc(C)nc(C)n3)cc2)cc1	G9a inh 10µM, BAZ2B inh inconclusive
Cc1scc(C(=O)Nc2ccon2)c1-c1ccccc1	none
COc1cc(CNCc2cccs2)ccc1OCc1cccs1	none
Cc1ccc(NC(=O)CNc2ccccc2N2CCCC2=O)cc1S(=O)(=O)N1CCCCC1	G9a inh 3.2µM
CCC(C(=O)O)n1c(C(F)(F)F)nc2ccccc21 (stereo not given)	none
CS(=O)(=O)c1cccc(C(=O)N(CCc2ccccc2)Cc2cccs2)c1	G9a inh 79µM
NC(=O)C[n+]1cccc(C(=O)Nc2ccccc2)c1	G9a inh 50µM
CCCN1CCN(C(=O)CCCn2c(C)c3cnn(-c4ccccc4)c(=O)c3c2C)CC1	G9a inh inconclusive
CCOC(=O)CC1C(=O)NCCN1C(=O)c1cc2c(=O)n3cccc(C)c3nc2s1 (stereo not given)	G9a inh inconclusive
COc1ccc(NC(=O)CSc2nnc(C)n2C2CCCCC2)cc1	G9a inh inconclusive
COc1ccc(NC(=S)N(C(C)C)C2CCN(C(C)C)CC2)cc1Cl	G9a inh 45µM (no result: GLS inh, HP1b binding inh, JMJD2A Tudor inh)
NNC(=O)c1cc2c(s1)CCCCCC2	G9a inh inconclusive
CN(C)/N=C/C=C1\CC/C(=C\c2ccc(Br)cc2)C1=O	G9a inh 50µM, BAZ2B inh inconclusive
O=C(CN(Cc1ccccc1)S(=O)(=O)c1ccccc1)NC1CC1	none
CC1=C(C)C(c2ccccc2)NC(=S)N1 (stereo not given)	G9a inh inconclusive
COc1ccccc1N1CCN(CCCOc2ccc(F)cc2)CC1	G9a inh 8.9µM, BAZ2B inh inconclusive, HP1b binding inh inconclusive, JMJD2A Tudor inh 2.2µM
O=C(CCS(=O)(=O)c1ccccc1)Nc1nc2c(s1)COc1ccccc1-2	G9a inh 50µM
COc1cccc(C2Nc3c(F)cc(Br)cc3C3C=CCC32)c1OC (stereo not given)	none
Brc1ccccc1OCCN1CCOCC1	G9a inh 25µM, BAZ2B inh inconclusive, HP1b binding inh inconclusive, JMJD2A Tudor inh 3.2µM

Source: PubChem BioAssay (National Center for Advancing Translational Sciences (NCATS))
